Data taken from the supplement of paper PMC10646978.
± gives the standard deviation.

How the values were obtained:
Settings in all cases: modulator concentration 10 µM
[1] = test system: RAW-Dual (murine macrophage reporter line); experiment: NF-kB reporter (SEAP) activity fold change vs agonist alone; higher = enhanced NF-kB activity
Method in brief: (§1)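 In 384-well plates holding 50 000 RAW-Dual murine macrophage reporter cells per well, compound at 10 μM final was pre-incubated for 1 hour at 37 °C, after which a PRR agonist was added overnight. Supernatant SEAP read with QUANTI-Blue at 620 nm absorbance reported NF-κB, and Lucia luciferase read with QUANTI-Luc luminescence reported IRF. Fold change values come from dividing each reporter signal by the mean of agonist-only control wells on the same plate, averaged over replicate plates with propagated errors.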

[2] = test system: RAW-Dual (murine macrophage reporter line); experiment: IRF reporter (Lucia luciferase) activity fold change vs agonist alone; higher = enhanced IRF activity
Method in brief: as §1

[3] = test system: RAW-Dual (murine macrophage reporter line); experiment: viability score (confluency relative to resting cells, overnight) (fraction); higher = more viable, active = viable (0.7 or more)
Method in brief: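 Overnight exposure to 10 μM final compound was carried out on RAW-Dual macrophages in 384-well plates. IncuCyte software generated two confluency masks over all wells imaged with IncuCyte. The viability score gives confluency in relation to resting cells. A compound met the cutoff if each mask exceeded 70% of resting cells.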

[4] = agonist: CpG ODN 1826 0.5 ug/mL

Compound	NF-kB reporter [1, 4]	NF-kB reporter ([1]; agonist: LPS 0.1 ug/mL)	NF-kB reporter ([1]; agonist: MPLA […])	IRF reporter ([2]; agonist: 3'3'-cGAMP 10 ug/mL)	IRF reporter ([2]; agonist: LPS 0.1 ug/mL)	IRF reporter ([2]; agonist: MPLA […])	viability score [3]
CCOc1nc2cccc(C(=O)O)c2n1Cc1ccc(-c2ccccc2-c2nn[nH]n2)cc1	1.09 ± 0.15	1.17 ± 0.38	0.976 ± 0.054	0.907 ± 0.069	1.26 ± 0.31	0.98 ± 0.13	1.01 (active)
CC1CC(=O)C2=C(C1)OC(N)=C(C#N)C2c1ccc(Br)cc1 (centres undefined)	0.847 ± 0.088	0.91 ± 0.17	1 ± 0.056	0.782 ± 0.096	0.904 ± 0.04	0.731 ± 0.12	0.994 (active)
Cc1ccc(C(=O)NC2CCN(c3ccc4nncn4n3)C2)c(C)c1 (centres undefined)	0.957 ± 0.13	1.02 ± 0.081	1.15 ± 0.15	1.03 ± 0.066	0.995 ± 0.18	0.935 ± 0.42	1 (active)
CCOCCn1c(C2CCN(CCc3ccc(C(C)(C)C(=O)O)cc3)CC2)nc2ccccc21	1.29 ± 0.34	0.976 ± 0.065	1 ± 0.098	0.925 ± 0.034	1.08 ± 0.13	1.04 ± 0.13	0.521 (inactive)
COC(CNS(=O)(=O)c1ccccc1Br)c1ccc(C)s1 (centres undefined)	1.04 ± 0.1	1.05 ± 0.095	1.13 ± 0.086	0.86 ± 0.082	0.965 ± 0.058	0.854 ± 0.098	0.997 (active)
CN(C)C1C(O)=C(C(N)=O)C(=O)C2(O)C(O)=C3C(=O)c4c(O)ccc(Cl)c4C(O)C3CC12.Cl (centres undefined)	1.37 ± 0.35	1.1 ± 0.067	1.01 ± 0.067	0.894 ± 0.038	1.19 ± 0.14	1.08 ± 0.15	0.991 (active)
N#CC[C@@H](C1CCCC1)n1cc(-c2ncnc3[nH]ccc23)cn1	1.95 ± 0.28	0.915 ± 0.29	0.914 ± 0.051	0.164 ± 0.0051	0.359 ± 0.081	0.595 ± 0.067	0.999 (active)
O=S(=O)(NN=Cc1c[nH]c2ccccc12)c1ccc(Cl)cc1	0.627 ± 0.053	0.619 ± 0.029	0.844 ± 0.078	0.0905 ± 0.0084	1.32 ± 0.11	1.31 ± 0.13	0.962 (active)
COc1ccc2ccccc2c1C=C1SC(=S)N(CC(=O)O)C1=O	1.05 ± 0.081	1 ± 0.12	1 ± 0.099	0.988 ± 0.053	1.34 ± 0.27	1.52 ± 0.4	1.04 (active)
CCC(=O)NS(=O)(=O)c1ccc(-c2c(-c3ccccc3)noc2C)cc1	0.921 ± 0.14	1.2 ± 0.26	0.905 ± 0.05	0.971 ± 0.051	1.47 ± 0.31	1.25 ± 0.1	0.996 (active)
COCCOC(=O)C1=C(C)NC(=O)NC1c1cc(OC)c(OC)c(OC)c1 (centres undefined)	0.937 ± 0.064	1.02 ± 0.062	0.913 ± 0.069	0.956 ± 0.032	1.2 ± 0.15	1.08 ± 0.14	0.995 (active)
COC(=O)C1=CN(CC2CCCO2)C=C(C(=O)OC)C1c1ccccc1OC (centres undefined)	0.826 ± 0.066	0.849 ± 0.059	1.3 ± 0.37	0.996 ± 0.059	1.34 ± 0.094	1.41 ± 0.16	1.02 (active)
CCOc1ccc(Cc2cc([C@@H]3O[C@H](SC)[C@@H](O)[C@H](O)[C@H]3O)ccc2Cl)cc1	0.968 ± 0.25	1.27 ± 0.072	1.06 ± 0.098	1.03 ± 0.053	0.957 ± 0.18	1.07 ± 0.11	0.694 (inactive)
CN(C)CCC(c1ccc(Br)cc1)c1ccccn1.O=C(O)/C=C\C(=O)O (centres undefined)	1.07 ± 0.14	1.15 ± 0.27	0.939 ± 0.052	0.71 ± 0.024	1.17 ± 0.34	0.918 ± 0.086	1.01 (active)
OC(C(=NN=C(c1ccccc1)C(O)c1ccccc1)c1ccccc1)c1ccccc1 (centres undefined)	0.662 ± 0.072	1.14 ± 0.072	1.03 ± 0.063	1.14 ± 0.038	1.48 ± 0.11	1.45 ± 0.19	0.974 (active)
C[C@H]1O[C@H]1P(=O)(O)O.NC(CO)(CO)CO	0.922 ± 0.053	1.05 ± 0.064	0.977 ± 0.079	0.937 ± 0.036	1.06 ± 0.15	0.989 ± 0.2	0.994 (active)
COc1ccc(C(O)CN2CCN(c3cccc(C)c3C)CC2)cc1OC (centres undefined)	0.724 ± 0.18	0.928 ± 0.095	0.95 ± 0.06	0.956 ± 0.054	0.873 ± 0.16	1.04 ± 0.12	0.997 (active)
O=[N+]([O-])c1ccc(CSc2nc3cccnc3[nH]2)cc1	1.17 ± 0.19	0.949 ± 0.12	0.905 ± 0.077	0.935 ± 0.028	1.16 ± 0.12	1.22 ± 0.2	1.01 (active)
CCOCC(=O)Nc1nc2c(C(F)(F)F)cccc2s1	1.16 ± 0.067	0.964 ± 0.11	1.06 ± 0.052	0.969 ± 0.039	1.04 ± 0.048	1.03 ± 0.14	0.989 (active)

Compound	NF-kB reporter [1, 4]	NF-kB reporter ([1]; agonist: LPS 0.1 ug/mL)	NF-kB reporter ([1]; agonist: MPLA […])	IRF reporter ([2]; agonist: 3'3'-cGAMP 10 ug/mL)	IRF reporter ([2]; agonist: LPS 0.1 ug/mL)	IRF reporter ([2]; agonist: MPLA […])	viability score [3]
O=C(c1ccc(OC(F)(F)F)cc1)N1CCC(Oc2cnccn2)CC1	1.05 ± 0.42	1.23 ± 0.061	1.04 ± 0.066	0.902 ± 0.03	1.19 ± 0.13	1.28 ± 0.13	0.996 (active)
COc1ccc(OC)c(CN2CCCC(O)C2)c1 (centres undefined)	1.19 ± 0.075	1.01 ± 0.081	0.942 ± 0.027	0.963 ± 0.055	1.07 ± 0.061	1.06 ± 0.1	1 (active)
Cl.O=C1Cc2cc(CCN3CCN(c4nsc5ccccc45)CC3)c(Cl)cc2N1	0.0947 ± 0.013	1.06 ± 0.24	0.85 ± 0.059	0.646 ± 0.027	1.24 ± 0.24	1.01 ± 0.076	0.983 (active)
Br.COc1ccc2c3c1OC1CC(O)C=CC31CCN(C)C2 (centres undefined)	1.06 ± 0.082	0.892 ± 0.095	1.04 ± 0.1	1 ± 0.04	1.34 ± 0.18	1.43 ± 0.27	0.999 (active)
Cc1cc(O)c(C(C)C)cc1NC(=O)c1cc(C(C)(C)C)oc1C	1.22 ± 0.12	0.884 ± 0.083	1.76 ± 0.13	0.562 ± 0.025	0.998 ± 0.048	2.71 ± 0.29	0.797 (active)
COc1ccccc1OCC(O)CN1CCN(CC(=O)Nc2c(C)cccc2C)CC1.Cl.Cl (centres undefined)	0.724 ± 0.11	0.982 ± 0.19	0.991 ± 0.064	0.908 ± 0.064	1.05 ± 0.23	0.931 ± 0.16	0.991 (active)
CCC(C(=O)Nc1cc(Cl)cc(Cl)c1)c1ccccc1 (centres undefined)	0.851 ± 0.05	1.16 ± 0.098	1.11 ± 0.045	1.09 ± 0.083	1.11 ± 0.062	0.97 ± 0.12	0.991 (active)
COCCN1CCC(NC(=O)c2cccc3ccccc23)CC1	1.16 ± 0.099	1.06 ± 0.096	0.958 ± 0.039	0.992 ± 0.083	1.02 ± 0.072	1.04 ± 0.12	0.998 (active)
COc1ccc(Br)c(C(=O)N2CCOCC2CO)c1 (centres undefined)	0.922 ± 0.049	0.963 ± 0.095	1.03 ± 0.071	0.997 ± 0.098	1.36 ± 0.26	1.52 ± 0.51	0.951 (active)
CCOc1ccccc1NC(=O)N1CCCC1CS(=O)(=O)c1ccccc1 (centres undefined)	1.01 ± 0.062	1.15 ± 0.093	0.954 ± 0.046	1.09 ± 0.057	1.3 ± 0.087	1.14 ± 0.16	0.989 (active)
O=S(=O)(Nc1ccnc2ccccc12)c1ccccc1	0.928 ± 0.075	0.88 ± 0.066	0.936 ± 0.088	0.858 ± 0.03	1.12 ± 0.11	1.15 ± 0.19	1.03 (active)
COc1ccc(C2Oc3cc(OC)cc(OC)c3CC2O)cc1 (centres undefined)	1.01 ± 0.24	1.01 ± 0.07	1.81 ± 0.81	0.881 ± 0.057	1.12 ± 0.27	1.04 ± 0.1	1.01 (active)
CC1(C)CC(NC(=O)c2cccnc2-c2nc3ccccc3s2)CC(C)(C)N1	0.747 ± 0.078	0.964 ± 0.083	0.948 ± 0.19	0.892 ± 0.048	1.06 ± 0.067	1.12 ± 0.09	0.998 (active)
Cn1cc(-c2cc(CNC(=O)c3cncc(F)c3)ccn2)cn1	1.12 ± 0.074	1.09 ± 0.1	0.964 ± 0.033	0.966 ± 0.039	0.973 ± 0.046	1.04 ± 0.2	0.995 (active)
COc1ccc(C=Nn2cc(-c3ccc(Cl)cc3)nc2N=Cc2cc(Br)cc(Br)c2O)cc1	0.863 ± 0.068	0.919 ± 0.067	0.874 ± 0.094	0.883 ± 0.037	1.08 ± 0.14	1.07 ± 0.23	1.02 (active)
O=C(CCC1CCCC1)Nc1cccc(F)c1	0.986 ± 0.059	1.08 ± 0.12	0.959 ± 0.029	0.999 ± 0.045	1.03 ± 0.091	1.12 ± 0.25	1 (active)
O=C(NCCC(CCO)c1ccccc1)Nc1c(F)cccc1F (centres undefined)	0.929 ± 0.078	1.02 ± 0.11	0.898 ± 0.041	0.972 ± 0.059	1.05 ± 0.084	0.978 ± 0.075	0.98 (active)
O=C(O)CCCNC(=O)c1ccccc1C(=O)O	0.896 ± 0.092	0.911 ± 0.067	0.952 ± 0.093	1.04 ± 0.043	1.3 ± 0.14	1.41 ± 0.21	1.03 (active)
